High-throughput results from PubChem BioAssay.
A selection: hits, their analogues and other compounds. The true share with any hit is near 7.7%.
Sm TGR block: qHTS Assay for the Inhibitors of Schistosoma Mansoni Peroxiredoxins. AID 485364, 2010. purified TGR, DTNB reduction, TNB absorbance 405 nm. Potency, µM (highest dose often 114 µM), actives largely listed as inhibitors. 3% of 360,000 active; further: nearly all actives have a fitted effect of over 60% in size
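First, TGR (20 nM dispensed) and NADPH were mixed with compound. Second, a 15 min room-temperature incubation followed. Third, further NADPH and then DTNB were added to start the reaction. Finally, TNB absorbance was monitored kinetically.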
TbPYK inhibitor: qHTS of Trypanosoma Brucei Inhibitors | TbPYK enzyme, Kinase-Glo Plus ATP luminescence, 45 min | AID 624173, 2012 | Potency, µM (doses to about 76.8 µM), actives largely listed as inhibitors | 0.12% of 410,000 active; further: nearly all actives have a fitted effect of over 50% in size
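TbPYK + substrate in 50 mM TEA pH 7.2, 100 mM KCl, 10 mM MgCl2, 0.05% BSA, 0.01% Tween-20; cpd pinned; ADP 130 uM final; 45 min RT; Kinase-Glo Plus 10 min; luminescence endpoint.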
FMDV inh: High Throughput Screening for Foot and Mouth Disease Virus Antivirals; FMDV antiviral cell-based qHTS; Potency, µM (top dose mostly 57.9 µM), actives largely listed as inhibitors; 1.2% of 410,000 active; calls by dose curve; tested in HEK293T cells; further: read-out not given here; nearly all actives have a fitted effect of over 45% in size
HCMV antiviral: qHTS Assay for inhibitors of the human cytomegalovirus (HCMV) | activity change, negative = inhibition, % at 57.5 µM | HFF cells, HCMV-luciferase reporter, 72 h; hits give low values | 4.5% of 410,000 active; in the data active means activity change below about -60%; inconclusive means no clear call, values can overlap the other calls; inactive means above about -39%
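Cell-based, HFFs, 1000 cells/well, 16 h 37C; cpds in DMSO + HCMV-luc, MOI 1 PFU/cell; 72 h 37C; OneGlo luminescence after 5 min RT; norm. to buffer vs Salinomycin 10uM.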
Giardia FBPA inh-1: qHTS Assay for Inhibitors of Fructose-1,6-bisphosphate Aldolase from Giardia Lamblia. A8B2U2. Potency, µM (titrated, usually from 59.6 µM), hits mostly inhibitors. 0.71% of 290,000 active. purified Giardia FBPA; further: nearly all actives have a fitted effect of over 55% in size
Target sequence (A8B2U2 whole entry, looked up): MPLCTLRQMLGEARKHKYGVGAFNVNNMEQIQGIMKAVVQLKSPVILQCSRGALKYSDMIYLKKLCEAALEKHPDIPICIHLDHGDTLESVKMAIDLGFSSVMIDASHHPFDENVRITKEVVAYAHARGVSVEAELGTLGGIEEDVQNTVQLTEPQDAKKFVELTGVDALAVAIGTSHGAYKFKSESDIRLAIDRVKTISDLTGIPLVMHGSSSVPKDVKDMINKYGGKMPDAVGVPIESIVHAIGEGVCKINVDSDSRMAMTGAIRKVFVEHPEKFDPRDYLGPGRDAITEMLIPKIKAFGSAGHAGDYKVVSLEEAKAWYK
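40 nM FBPA preincubated 10 min at RT with compound (up to 57.5 uM final), then substrate plus GAPDH/TPI/NAD/arsenate coupling and diaphorase/resazurin added. Fluorescence read after 20 min at RT, 525/598 nm.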
RE007 growth inh: qHTS Assay for Inhibitors of the HIV-1 protein Vpr; S. pombe RE007 Vpr strain, BacTiter-Glo ATP luminescence, 24 h; Potency, µM (titrated, usually from 92.2 µM), actives largely listed as inhibitors; 0.21% of 360,000 active; AID 651644, 2012; active means well fitted falling curve with a large enough effect; inconclusive means small, poorly fitted or top-dose-only effect; inactive means no such curve, though single readings can be large or run the other way; further: nearly all actives have a fitted effect of over 50% in size
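Fission yeast RE007 carrying one integrated HIV-1 vpr copy, seeded at OD 0.01 in PMG+AL medium with 23 nL pinned compound. Grown 24 h at 30 degrees; viability read by BacTiter-Glo luminescence after 5 min.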
Giardia growth: qHTS Assay for Inhibitors of Fructose-1,6-bisphosphate Aldolase from Giardia Lamblia: Giardia lamblia growth inhibition. 5% of 1,500 active. AID 2785, 2010. Giardia lamblia trophozoite growth inhibition. shares compounds with Giardia FBPA inh-1. Potency, µM (highest dose often 57.5 µM), actives largely listed as inhibitors;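 further: trophozoites exposed to compound for 48 h at 37 °C; nearly all actives have a fitted effect of over 70% in size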
Mammal cell tox: qHTS Assay for Inhibitors of Fructose-1,6-bisphosphate Aldolase from Giardia Lamblia: Mammalian cellular toxicity. shares compounds with Giardia FBPA inh-1. AID 2786, 2010. 4% of 1,500 active. Potency, µM (highest dose often 57.5 µM), usual class: inhibitors. mammalian cell viability counter-screen, qHTS;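 further: Chinese hamster ovary cells used as mammalian cytotoxicity surrogate; viability measured as cellular ATP by luminescence; compound exposure lasted 48 h before reading; nearly all actives have a fitted effect of over 60% in size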
Giardia FBPA inh-2: qHTS Assay for Inhibitors of Fructose-1,6-bisphosphate Aldolase from Giardia Lamblia: Primary screen confirmation; shares compounds with Giardia FBPA inh-1; purified Giardia aldolase enzyme activity, qHTS; Potency, µM (highest dose often 57.5 µM), most hits filed as inhibitors; 5% of 1,500 active; AID 2787, 2010; further: nearly all actives have a fitted effect of over 45% in size
Rabbit FBPA inh: qHTS Assay for Inhibitors of Fructose-1,6-bisphosphate Aldolase from Giardia Lamblia: Rabbit FBPA Selectivity; shares compounds with Giardia FBPA inh-1; Rabbit muscle FBPA enzyme inhibition, selectivity counter-screen; Potency, µM (titrated, usually from 57.5 µM), most hits filed as inhibitors; 4% of 1,500 active; AID 2794, 2010; further: nearly all actives have a fitted effect of over 60% in size
GAPDH counter: qHTS Assay for Inhibitors of Fructose-1,6-bisphosphate Aldolase from Giardia Lamblia: Coupling assay counterscreen confirmation; shares compounds with Giardia FBPA inh-1; GAPDH coupling enzyme counterscreen, biochemical, qHTS; Potency, µM (doses to about 57.5 µM), actives largely listed as inhibitors; 6% of 1,500 active; further: nearly all actives have a fitted effect of over 55% in size
A number is an active result; – = inactive; ? = inconclusive; · = no result shown; [ ] = dose if it differs, or a comment. Unless noted, the call rests on the fitted dose curve; in most records, active means well fitted curve in the direction sought with a large enough effect; inconclusive means small, poorly fitted or top-dose-only effect, or another doubt; inactive means no such curve, though single readings can be large; an effect the other way counts as inactive or inconclusive.

SMILES | Sm TGR block | TbPYK inhibitor | FMDV inh | HCMV antiviral | Giardia FBPA inh-1 | RE007 growth inh | Giardia growth | Mammal cell tox | Giardia FBPA inh-2 | Rabbit FBPA inh | GAPDH counter
Cc1oc(-c2ccccc2NC(=O)c2ccsc2)nc1CN(C)CC1CC=CCC1 (stereo not given) | · | · | – | · | · | · | · | · | · | · | ·
CC1=C(C(=O)Nc2ccccc2)C(c2cccc(O)c2)n2nc(-c3ccccc3Cl)nc2N1 (stereo not given) | – | – | – | – | · | · | · | · | · | · | ·
CCc1ccc(S(=O)(=O)c2nnn3c2nc(Nc2cc(OC)ccc2OC)c2sccc23)cc1 | – | – | – | – | · | · | · | · | · | · | ·
O=C(N/N=C/c1ccccn1)c1ccc(NC(=O)c2cccc([N+](=O)[O-])c2)cc1 | – | – | – | – | 14µM | – | ? | – | – | – | –
O=C(N/N=C/c1ccccn1)c1cc(C2CC2)[nH]n1 | – | – | – | ? | 18µM | – | ? | – | – | – | –
O=C(O)CCc1nc(-c2cccs2)no1 | – | – | – | – | – | – | · | · | · | · | ·
Cc1ccc(C(=O)N/N=C\c2ccccn2)cn1 | – | – | – | – | 7.9µM | – | – | – | – | – | –
CCOC(=O)N1CCN(Cc2ccccn2)CC1 | – | – | – | – | 14µM | – | – | – | – | – | –
COc1ccc(N(Cc2cccs2)C(=O)c2ccc(Br)o2)cc1 | – | – | – | – | · | · | · | · | · | · | ·
O=C(NC(=S)Nc1ccccn1)c1cccc([N+](=O)[O-])c1 | – | – | – | ? | 16µM | – | ? | – | – | – | –
COc1ccc(OC)c(C2CC(=O)N3CN(c4ccccc4)CSC3=C2C#N)c1 (stereo not given) | 10µM | 3.5µM | – | – | 1.8µM | – | ? | – | – | ? | –
O=[N+]([O-])c1ccc2c(c1)ncn2CCc1ccccc1 | – | – | – | ? | – | – | · | · | · | · | ·
COc1cc(-c2cccc(OC)c2OC)cc2c1OCCN(Cc1cn[nH]c1-c1ccc(Cl)cc1)C2 | · | · | – | · | · | · | · | · | · | · | ·
c1ccc(-c2cccc(-c3ccccn3)n2)nc1 | – | – | – | -101 | 7.9µM | ? | ? | 1.3µM | – | – | –
Cc1ccc(-n2nc3c(=O)n(CC(=O)NC(C)C)nc(C)c3c2C)cc1 | – | –[15.4 µM] | – | – | · | · | · | · | · | · | ·
CN(C)NC(=S)Nc1ccc(S(=O)(=O)N2CCCCC2)cc1 | – | – | – | – | – | – | · | · | · | · | ·
Cc1ccc2c(CC(=O)Nc3cccc(Cl)c3C)coc2c1 | – | – | – | – | · | · | · | · | · | · | ·
O=C(Oc1ccc[nH]c1=O)C1CC1 | · | – | – | – | · | – | · | · | · | · | ·
Cc1ccc(NC(=O)CN2CCN(C)CC2)cc1Br | – | – | – | – | 16µM | – | ? | – | – | – | –
Cc1ccc(C(=O)N/N=C\c2ccc([N+](=O)[O-])o2)cn1 | ? | – | – | ? | 11µM | – | 3.2µM | – | – | – | –
